Measured values as given in PubChem BioAssay AID1159580 (chemical genetic matrix, 2015).
Hit rate of the full screen: of about 5,500 compounds, about 2,000 (36%) were called active. Roughly 18% stayed inconclusive and do not appear here. Cut-off read from the data, not from the text of the source: active = normalized growth mostly below about 0.91 (no sharp cut-off); inconclusive = no clear call, values can overlap the other calls; inactive = mostly above about 0.92. The list shows a part of the results.

Experiment: chemical genetic growth profiling, strain panel (AID 1159580);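 note: tested at 20 µM; growth read once vehicle control cultures reached saturation at 30 °C; 1 = growth at the plate median or of vehicle wells; lower values mean less growth of the strain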
Details: growth OD
[1] = S. cerevisiae deletion strains, locus YDL101C, strain DUN1, hits give low values
[2] = S. cerevisiae deletion strains, locus YHR030C, strain SLT2, hits give low values
[3] = S. cerevisiae deletion strains, locus YAL013W, strain DEP1, hits give low values
[4] = S. cerevisiae deletion strains, locus YBR229C, strain ROT2, hits give low values
[5] = S. cerevisiae deletion strains, locus YDL134C, strain PPH21, hits give low values
[6] = S. cerevisiae deletion strains, locus YDR150W, strain NUM1, hits give low values
[7] = S. cerevisiae deletion strains, locus YEL061C, strain CIN8, hits give low values
[8] = S. cerevisiae deletion strains, locus YGR078C, strain PAC10, hits give low values
[9] = S. cerevisiae deletion strains, locus YHR087W, strain rtc3, hits give low values
[10] = S. cerevisiae deletion strains, locus YJR043C, strain POL32, hits give low values
[11] = S. cerevisiae deletion strains, locus YJR075W, strain HOC1, hits give low values
[12] = S. cerevisiae deletion strains, locus YKL190W, strain CNB1, hits give low values
[13] = S. cerevisiae deletion strains, locus YLR039C, strain RIC1, hits give low values
[14] = S. cerevisiae deletion strains, locus YLR058C, strain SHM2 (second series), hits give low values
[15] = S. cerevisiae deletion strains, locus YLR085C, strain ARP6, hits give low values
[16] = S. cerevisiae deletion strains, locus YLR262C, strain YPT6, hits give low values
[17] = S. cerevisiae deletion strains, locus YML094W, strain GIM5, hits give low values
[18] = S. cerevisiae deletion strains, locus YMR219W, strain ESC1, hits give low values
[19] = S. cerevisiae deletion strains, locus YMR263W, strain SAP30, hits give low values
[20] = S. cerevisiae deletion strains, locus YNL153C, strain GIM3, hits give low values
[21] = S. cerevisiae deletion strains, locus YNL298W, strain CLA4 (second series), hits give low values
[22] = S. cerevisiae deletion strains, locus YNL322C, strain KRE1, hits give low values
[23] = S. cerevisiae deletion strains, locus YNR030W, strain Alg12, hits give low values
[24] = S. cerevisiae deletion strains, locus YPL055C, strain LGE1, hits give low values
[25] = S. cerevisiae deletion strains, locus YPL241C, strain CIN2, hits give low values
[26] = S. cerevisiae deletion strains, locus YPR135W, strain CTF4, hits give low values
[27] = S. cerevisiae strains, strain wild type, hits give low values

Measured: normalized growth

Cc1c(S(=O)(=O)Nc2cccc([N+](=O)[O-])c2)sc2ccc(Cl)cc12
inactive: S. cerevisiae deletion strains, locus YAR019C, strain CDC15, hits give low values 0.965 | S. cerevisiae deletion strains, locus YBL105C, strain PKC1, hits give low values 0.973 | S. cerevisiae deletion strains, locus YBR135W, strain CKS1, hits give low values 0.968 | S. cerevisiae deletion strains, locus YBR136W, strain MEC1, hits give low values 0.973 | S. cerevisiae deletion strains, locus YBR160W, strain CDC28, hits give low values 0.967 | S. cerevisiae deletion strains, locus YDL017W, strain CDC7, hits give low values 0.972 | S. cerevisiae deletion strains, locus YDL028C, strain MPS1, hits give low values 0.979 | [1] 0.963 | S. cerevisiae deletion strains, locus YDL108W, strain KIN28, hits give low values 0.981 | S. cerevisiae deletion strains, locus YDL132W, strain cdc53, hits give low values 0.955 | S. cerevisiae deletion strains, locus YDL214C, strain PRR2, hits give low values 0.991 | S. cerevisiae deletion strains, locus YDR052C, strain DBF4, hits give low values 0.958 | S. cerevisiae deletion strains, locus YDR054C, strain cdc34, hits give low values 0.969 | S. cerevisiae deletion strains, locus YDR226W, strain ADK1, hits give low values 0.966 | S. cerevisiae deletion strains, locus YDR477W, strain SNF1, hits give low values 0.979 | S. cerevisiae deletion strains, locus YER123W, strain YCK3, hits give low values 1.01 | S. cerevisiae deletion strains, locus YER133W, strain GLC7, hits give low values 0.982 | S. cerevisiae deletion strains, locus YFL009W, strain cdc4, hits give low values 0.97 | S. cerevisiae deletion strains, locus YFL029C, strain CAK1, hits give low values 0.97 | S. cerevisiae deletion strains, locus YFR003C, strain YPI1, hits give low values 0.98 | S. cerevisiae deletion strains, locus YFR019W, strain FAB1, hits give low values 0.975 | S. cerevisiae deletion strains, locus YFR028C, strain CDC14, hits give low values 0.973 | S. cerevisiae deletion strains, locus YGR040W, strain KSS1, hits give low values 0.96 | S. cerevisiae deletion strains, locus YGR052W, strain FMP48, hits give low values 1.09 | S. cerevisiae deletion strains, locus YGR092W, strain DBF2, hits give low values 0.932 | S. cerevisiae deletion strains, locus YHR079C, strain IRE1, hits give low values 0.913 | S. cerevisiae deletion strains, locus YHR082C, strain KSP1, hits give low values 1.01 | S. cerevisiae deletion strains, locus YHR205W, strain SCH9, hits give low values 0.986 | S. cerevisiae deletion strains, locus YIL147C, strain SLN1, hits give low values 0.976 | S. cerevisiae deletion strains, locus YJL095W, strain BCK1, hits give low values 0.979 | S. cerevisiae deletion strains, locus YJL128C, strain PBS2, hits give low values 0.963 | S. cerevisiae deletion strains, locus YJL157C, strain FAR1, hits give low values 1.01 | S. cerevisiae deletion strains, locus YJR016C, strain ILV3, hits give low values 0.969 | S. cerevisiae deletion strains, locus YJR066W, strain TOR1 (second series), hits give low values 0.999 | S. cerevisiae deletion strains, locus YJR066W, strain TOR1, hits give low values 1.03 | S. cerevisiae deletion strains, locus YKL048C, strain ELM1, hits give low values 0.967 | S. cerevisiae deletion strains, locus YKL067W, strain YNK1, hits give low values 0.99 | S. cerevisiae deletion strains, locus YKL101W, strain HSL1, hits give low values 0.981 | S. cerevisiae deletion strains, locus YKL193C, strain SDS22, hits give low values 0.971 | S. cerevisiae deletion strains, locus YKL203C, strain TOR2, hits give low values 1 | S. cerevisiae deletion strains, locus YLR113W, strain HOG1, hits give low values 0.878 | S. cerevisiae deletion strains, locus YLR133W, strain CKI1, hits give low values 0.989 | S. cerevisiae deletion strains, locus YLR403W, strain SFP1, hits give low values 0.954 | S. cerevisiae deletion strains, locus YML070W, strain DAK1, hits give low values 0.974 | S. cerevisiae deletion strains, locus YMR001C, strain CDC5, hits give low values 0.974 | S. cerevisiae deletion strains, locus YMR205C, strain PFK2 (second series), hits give low values 0.992 | S. cerevisiae deletion strains, locus YMR277W, strain FCP1, hits give low values 0.989 | S. cerevisiae deletion strains, locus YNL006W, strain LST8, hits give low values 0.966 | S. cerevisiae deletion strains, locus YNL020C, strain ARK1, hits give low values 0.972 | S. cerevisiae deletion strains, locus YNL161W, strain CBK1, hits give low values 0.971 | S. cerevisiae deletion strains, locus YNL183C, strain NPR1, hits give low values 0.926 | S. cerevisiae deletion strains, locus YNL207W, strain RIO2, hits give low values 0.983 | S. cerevisiae deletion strains, locus YNL222W, strain SSU72, hits give low values 0.966 | S. cerevisiae deletion strains, locus YNL307C, strain MCK1 (second series), hits give low values 0.988 | S. cerevisiae deletion strains, locus YOL078W, strain AVO1, hits give low values 0.975 | S. cerevisiae deletion strains, locus YOL136C, strain PFK27, hits give low values 0.968 | S. cerevisiae deletion strains, locus YOR061W, strain CKA2, hits give low values 0.966 | S. cerevisiae deletion strains, locus YOR119C, strain RIO1, hits give low values 1.08 | S. cerevisiae deletion strains, locus YOR231W, strain MKK1, hits give low values 0.955 | S. cerevisiae deletion strains, locus YOR329C, strain SCD5, hits give low values 0.971 | S. cerevisiae deletion strains, locus YPL031C, strain PHO85, hits give low values 0.985 | S. cerevisiae deletion strains, locus YPL153C, strain RAD53, hits give low values 0.962 | S. cerevisiae deletion strains, locus YPL204W, strain HRR25, hits give low values 0.964 | S. cerevisiae deletion strains, locus YPL209C, strain IPL1, hits give low values 0.973 | S. cerevisiae deletion strains, locus YPL256C, strain CLN2, hits give low values 0.926 | S. cerevisiae deletion strains, locus YPR025C, strain CCL1, hits give low values 0.97 | S. cerevisiae deletion strains, locus YPR106W, strain ISR1, hits give low values 0.971 | S. cerevisiae deletion strains, locus YPR111W, strain DBF20, hits give low values 0.965 | S. cerevisiae deletion strains, strain NNK1, hits give low values 0.951 | S. cerevisiae deletion strains, strain TSCII, hits give low values 0.964
active: [2] 0.752

FC(F)(F)Oc1ccccc1-c1nnc(-c2ccc(Cl)cc2)o1
active: [2] 0.442 | [11] 0.87 | [12] 0.9 | [15] 0.68 | [23] 0.837 | [25] 0.852
inactive: [3] 0.946 | [4] 0.968 | [1] 0.971 | [5] 0.963 | [6] 0.912 | [7] 0.931 | [8] 0.934 | [9] 0.924 | S. cerevisiae deletion strains, locus YJL187C, strain SWE1, hits give low values 0.957 | [10] 0.975 | [13] 0.874 | [14] 0.95 | [16] 0.963 | [17] 0.878 | [18] 0.966 | [19] 0.948 | [20] 0.976 | [21] 0.872 | [22] 0.944 | S. cerevisiae deletion strains, locus YOL006C, strain TOP1, hits give low values 0.767 | [24] 0.851 | [26] 0.73 | [27] 0.94

Cc1nn(-c2ccccc2)nc1-c1nnc(-c2ccc(Cl)cc2)o1
inactive: [3] 1.02 | [4] 1.01 | S. cerevisiae deletion strains, locus YCL061C, strain MRC1, hits give low values 0.986 | [1] 0.995 | [5] 1 | [6] 1 | [7] 1.01 | [8] 0.993 | S. cerevisiae deletion strains, locus YGR229C, strain SMI1, hits give low values 1.01 | [2] 1.03 | [9] 1.04 | [10] 1.02 | [11] 1 | [12] 1.01 | [13] 1.04 | [14] 1.02 | [15] 1.03 | [16] 1.03 | [17] 1.04 | [18] 0.998 | [19] 1.05 | S. cerevisiae deletion strains, locus YMR307W, strain GAS1, hits give low values 1.07 | [20] 1 | [21] 1.01 | [22] 0.988 | [23] 1.03 | [24] 1.01 | [25] 1 | [26] 0.98 | [27] 1.01
